High-throughput results as filed in PubChem.
This excerpt belongs to a sample that is enriched for hits.
Pf Dd2 growth: Plasmodium falciparum Dd2 growth inhibition; Potency, µM (top dose mostly 28.9 µM), without a hit: at the highest dose activity, negative = inhibition, most hits filed as inhibitors; 120,000 tested, 4.3% active; P. falciparum Dd2 growth, SYBR Green, 72 h; AID 1347417; active means well fitted inhibition curve with a large enough effect;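 further: plate controls were DMSO vehicle for no effect and reference drug for full effect; nearly all actives have a fitted effect of over 65% in size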
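Infected erythrocytes (Dd2, 0.3% parasitemia, 2.5% hematocrit final) are added to compound in RPMI-1640/Albumax II medium, grown 72 h at 37C in low oxygen, then lysed with saponin/Triton-X containing SYBR Green and read by fluorescence.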
Active calls of the source: *; i = inactive; [ ] = dose if it differs, or a comment. Potency means the concentration at half of the fitted maximal effect.

SMILES	Pf Dd2 growth
COc1cc(C2C(C(=O)Nc3ccccc3)=C(C)Nc3nc(SCc4ccccc4F)nn32)cc(OC)c1OC (configuration not stated)	3.2%
CCc1ccccc1NC(=O)CCn1nc(C)c2c(C)n(-c3ccccc3)nc2c1=O	-24.5%
COC1CN(c2cccc(F)c2)C12CCN(C(=O)NC(C)(C)C)CC2 (configuration not stated)	i
CC(C)c1nnc2ccc(N3CCN(C)CC3)nn12	1.8%
CC1=C[C@@H](CNC(=O)C2CCCCC2)[C@H](C(C)C)C[C@H]1Cc1nc2ccccc2n1C	10µM*
CNC(=O)CCn1ncc2cc(OC3CCc4cccc(-c5cccc(F)c5)c43)ccc21 (configuration not stated)	i
O=C(NCc1cn[nH]c1-c1cccs1)c1cn(CCC2CCCCN2)nn1 (configuration not stated)	-7.6%
Cc1cccc(C(=O)N2CCCN(S(=O)(=O)c3ccccc3)CCC(=O)NCC2)c1	-15.3%
N#Cc1ccc(S(=O)(=O)N2C[C@@H](Oc3cccnc3)C[C@H]2C(=O)N2CCCC2)cc1	35.6%
O=C(NCC1CCN(c2cc(-c3ccc(Cl)cc3)[nH]n2)CC1)c1cc(C2CC2)[nH]n1	i
CC(=O)N1CCCC1c1nc2ccccc2n1Cc1ccc(F)cc1 (configuration not stated)	22.9%
Cc1ccc([C@H]2C[C@@H](O)[C@@H](O)[C@@H]2NCC(C)(C)O)cc1	i
O=C1CC2CCN([S+](=O)([O-])C3CCCC3)CC2CCN1 (configuration not stated)	29.1%
CNCc1ccccc1F	-8.6%[76.6 µM]
O=C(C1CCCN(c2nc3ncccc3o2)C1)N1CCOCC1 (configuration not stated)	-8.9%[44.1 µM]
Cc1ccsc1CN1C[C@@H]2C(C(=O)Nc3ccccc3)=NO[C@@H]2C1	-7.6%[44.1 µM]
CCN1CCN(Cc2c(O)ccc3c(C)c(-c4ccc(OC)cc4)c(=O)oc23)CC1	5.01µM*
CN1Cc2cccn2CC1CNC(=O)c1cccn1C (configuration not stated)	-51.5%
CCCn1cc(S(=O)(=O)c2cc(C)ccc2C)c(=O)c2cc(F)c(N3CCOCC3)cc21	47.3%
O=C(Nc1ccc(Cl)c(C(F)(F)F)c1)c1ccc2c(c1)CCN2S(=O)(=O)c1ccccc1	8.91µM*
CCN1C(=O)c2ccccc2Sc2ccc(NC(=O)Nc3ccccc3OC)cc21	24.9%
CCCCCC(=O)Nc1nc2c(s1)C[C@@H]1[C@](C)(CO)[C@H](O)CC[C@@]1(C)[C@@H]2CC(=O)NCc1cc(F)cc(F)c1	7.94µM*
COc1ccc(C(=O)N2CCCC(c3nc(-c4ccccc4)no3)CCNC(=O)CC2)c(OC)c1 (configuration not stated)	7.08µM*
Cc1cc(C2CC(C(=O)NCCc3ccccc3)CN(C(=O)NC(C)C)C2)ccc1F (configuration not stated)	i
COCCNC(=O)c1cc(-c2ccc(OC)cc2)nc2c1c(C1CCNC1)nn2C (configuration not stated)	-27.6%
SMILES	Pf Dd2 growth
CN1CCC(N2CCCC(NC(=O)c3cnc4ccccc4c3)C2)CC1 (configuration not stated)	-13.3%
O=C(NCc1ccc2c(c1)OCO2)c1nc(-c2cccnc2)c2cnccn12	i
CCOC(=O)c1ccc2ncc(C(=O)OCC)c(NCCc3ccc(OC)c(OC)c3)c2c1	8.91µM*
O=C(C1CC1)N1CC[C@](O)(c2ccccc2)[C@H](N2CCCC2)C1	i[5.79 µM]
C#CCNC(=O)c1nc(-c2ccc([S+](C)(=O)[O-])cc2)c2cnccn12	i
Cc1ccc(NC(=O)CCS(=O)(=O)c2cc(Br)cc3c2N(C(=O)C2CC2)CC3)cc1	1µM*
O=C(Nc1ccc2c(N3CCOCC3)ncnc2c1)c1ccc(F)c(Cl)c1	2.51µM*
CC(=O)c1cccc(NC(=O)Cn2c(-c3ccc(F)cc3)nc(C)c(CCO)c2=O)c1	-29.1%
Cc1c(C(=O)Nc2ccccc2Cl)oc2ccc(S(=O)(=O)N3CCCCCC3)cc12	21.2%
O=C(CCc1ccccc1)NCC(=O)N1CCCCCNC(=O)CC1c1ccccc1 (configuration not stated)	-21.3%
CCc1nc2c(c(-c3ccc(OC)cc3)n1)CCN(Cc1cccnc1)CC2	-7.7%
O=C1CCN(C(=O)C2CCN(C(=O)C3CCC3)CC2)CCCCCCN1	-17.0%
CN[C@H](C(=O)N[C@@H]1C=C(C(=O)N[C@H](CC(C)C)C(N)=O)C[C@@H](O)[C@@H]1O)C(C)C	4.1%[44.1 µM]
COc1ccccc1OCCCn1c(C2CC(=O)N(c3ccccc3Cl)C2)nc2ccccc21 (configuration not stated)	-26.2%
Cc1ccc(S(=O)(=O)c2cn(C)c3cc(N4CCCC4)c(F)cc3c2=O)c(C)c1	10µM*
CC(C)c1ccc(C#N)c(N2CC[C@H](N3CCOCC3)[C@H](CCCO)C2)n1	-26.9%
CC(C)N1C[C@H](O)C[C@H]1c1nc(-c2ccc3c(c2)OCO3)no1	-8.5%[44.1 µM]
CC1CCN(C(=O)CSc2nnc(-c3ccccc3Cl)o2)CC1	-13.3%
C=CCNC(=O)N1CC[C@H]2CC(=O)N(CCc3cccc(OC)c3OC)CC[C@H]2C1	-19.6%[44.1 µM]
Cc1ccccc1CN1CC[C@H](c2nc3ncccc3[nH]2)C1	31.6µM*
CCCN(CCC)CCCNC(=O)c1cc2c(=O)[nH]c3ccccc3c2n1C	i
COC[C@H]1C[C@@H](NC(=O)C2CCOCC2)[C@H](O)[C@@H]1O	24.5%[44.1 µM]
CCN(CCCNC(=O)c1cc(Nc2ccccc2OC)nc2ccccc12)c1cccc(C)c1	11.2µM*
CC(=O)Nc1ccc(S(=O)(=O)NC[C@@H]2C=C(C)[C@H](CC(=O)NC3CCCC3)C[C@H]2C(C)C)cc1	-14.9%
CC(=O)NCC(=O)N1Cc2ccccc2CC2(CCN(CC3CCCCC3)C2)C1 (configuration not stated)	-24.3%
SMILES	Pf Dd2 growth
Cc1ccc(-c2cc3c(=O)n(CCNC(=O)c4ccc(Cl)cc4)ccn3n2)cc1C	-13.8%
COCCCNS(=O)(=O)c1cc(-c2onc(C)c2C)ccc1OC	-7.5%
CCCS(=O)(=O)N1CCC2(CC1)CN(C)CC2COC (configuration not stated)	-22.7%
COc1ccc(C(=O)N2CCC3(CCNC(=O)CC3)CC2)cc1F	-22.4%
COc1nc2ccccc2cc1CN1CCN2C(=O)CN(C)C(=O)C2C1 (configuration not stated)	1.1%
COc1cccc(CC(=O)N2CCC3(CC2)OC(=O)N(Cc2csc(C)n2)C3(C)c2ccccc2)c1 (configuration not stated)	3.98µM*
O=C1CO[C@H]2CCN(Cc3ccccc3)CC[C@@H]2N1CCc1cccnc1	-10.5%[44.1 µM]
CCc1ccc(S(=O)(=O)c2cn(CC(=O)Nc3cccc(C)c3)c3ccc(Cl)cc3c2=O)cc1	i
COc1ccc(Nc2cc(C(=O)NCCCN(C)Cc3ccccc3)c3ccccc3n2)c(OC)c1	17.0%
COc1ccccc1NC(=O)c1c(NC(=O)c2cccs2)sc2c1CCC(C(C)(C)C)C2 (configuration not stated)	7.5%
Cn1ccnc1-c1ccc(N2CC[C@](C)(O)[C@@H](O)C2)nn1	0.2%
CSCC(=O)N1C[C@@H](NC(=O)NC(C)C)C[C@H]1C(=O)N(C)CC(N)=O	18.0%[44.1 µM]
